The subject of test [1] is XIP peptide (Xip251-270) binding. As to the kind of experiment: XIP fragment 251-270 binding compounds – biochemical, small-molecule microarray, fluorescence 635/667 nm, 0.1 µg/mL protein, primary screen (AID 1182). Particulars: fluorescent protein binding, 635 nm, higher = more signal, called active from +8 up or from −8 down.
In the next test the test system is XIP peptide (Xip251-270). As to the kind of experiment: compounds binding XIP fragment 251-270 – biochemical, small-molecule microarray, fluorescence 635/667 nm, 0.5 µg/mL protein, primary screen (AID 1183). Particulars: fluorescence 635 nm, higher = more signal.
Test [2] is described as follows: blood-stage malaria parasite viability loss – strain 3D7, DAPI fluorescence, 100 nL, primary screen (AID 1184).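 Also: parasites grown inside human red blood cells in medium with human serum.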 The conditions noted are these: P. falciparum 3D7 growth, 3 d, higher = more signal.
Test [3] has as its target Homeobox protein Hox-A13 (Mus musculus) (UniProt Q62424). In words: disruptors of Hoxa13 oligonucleotide interaction – biochemical, fluorescence polarization, labeled oligonucleotide, primary screen (AID 1185). The conditions noted are these: Hoxa13:DNA binding, 15 min, higher = more signal, called active from +8 up or from −8 down.
The nature of test [4]: blockers of DNA damage checkpoint Chk1 activation – imaging, HeLa, hydroxyurea, phospho-Chk1 antibody, percent positive cells, primary screen (AID 1186). The conditions noted are these: hydroxyurea-induced phospho-Chk1 immunofluorescence imaging, higher = more signal.
Test [5] in a line: blockers of DNA damage checkpoint Chk1 activation – imaging, HeLa, hydroxyurea, phospho-Chk1 nuclear intensity, primary screen (AID 1187). The conditions noted are these: hydroxyurea-induced phospho-Chk1 immunofluorescence imaging, higher = more signal.

Active and inactive are the calls of the source. Unless noted, no rule for the calls is given here.

Homeobox protein Hox-A13 (Mus musculus), sequence (Q62424 whole entry, looked up): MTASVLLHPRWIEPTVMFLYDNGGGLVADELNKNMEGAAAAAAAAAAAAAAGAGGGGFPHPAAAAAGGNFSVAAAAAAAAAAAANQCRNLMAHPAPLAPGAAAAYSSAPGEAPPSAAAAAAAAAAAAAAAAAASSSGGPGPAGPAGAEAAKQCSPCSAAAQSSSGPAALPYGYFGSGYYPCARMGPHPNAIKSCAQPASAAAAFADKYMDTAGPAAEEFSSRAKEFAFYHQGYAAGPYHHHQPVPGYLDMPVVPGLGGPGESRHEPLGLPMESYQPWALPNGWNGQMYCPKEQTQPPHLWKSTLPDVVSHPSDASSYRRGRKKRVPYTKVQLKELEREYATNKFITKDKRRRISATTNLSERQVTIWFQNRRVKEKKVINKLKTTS

For `C=C(/C(=C/C[C@H](OC(=O)c1ccncc1)c1cccc(OCCO)c1)c1cnc2ccccc2c1)C(C)C`, the composite z-score in test [1] is 0.0082 (inactive); in the test with XIP peptide (Xip251-270), 0.67. Further, the z-score is -1.42 in test [2], -5.01 (inactive) in test [3], 0.654 (inactive) in test [4] and 0.212 (inactive) in test [5].
As for `C=C(C(=O)CC[C@@H](OC(=O)c1ccccc1-c1ccccc1C(=O)O)c1ccccc1OCCO)C(C)C`, the composite z-score in test [1] is 0.341 (inactive); with XIP peptide (Xip251-270), 0.698. Besides, the z-score in test [2] was -2.04; in test [3] it was -5.82 (inactive); in test [4], 0.57 (inactive); in test [5], 0.916 (inactive).
With `C=C(/C(=C/C[C@@H](OC(C)=O)c1ccc(CO)o1)c1cc(C(=O)OC)ccc1OC)C(C)C`, the composite z-score in test [1] is 0.698 (inactive); with XIP peptide (Xip251-270), 0.135. The z-score is -0.485 in test [2], -4.95 (inactive) in test [3], 0.623 (inactive) in test [4] and 0.273 (inactive) in test [5].
As to `CC(C)[C@H]1NC(=O)[C@@]23C(=O)N[C@@H](Cc4ccccc4)C2[C@H](C)[C@@]2(C)O[C@H]2C3/C=C/CCC/C=C/CNC(=O)[C@H](Cc2ccccc2)NC1=O` (some centres not stated), the composite z-score was 0.621 (inactive) in test [1] and 0.741 in the test with XIP peptide (Xip251-270). For the same compound, the z-score in test [2] is -1.83; in test [3] it was -6.22 (inactive); in test [4], -0.165 (inactive); in test [5], -0.0036 (inactive).
Turning to `CC(C)C(=C=CC[C@@H](O)c1cccc(OCCO)c1)C[C@@H](O)COCc1ccccc1`, the figures for the composite z-score (in test [1]; with XIP peptide (Xip251-270)) were -0.096 (inactive) and 0.294, respectively. For the same compound, the z-score in test [2] was -1.18; in test [3] it was -4.48 (inactive); in test [4], -1.66 (inactive); in test [5] it was -0.631 (inactive).
Regarding `C=C[C@@H](C)[C@H](O)c1ccc(OCCO)cc1`, the composite z-score in test [1] was 0.313 (inactive); with XIP peptide (Xip251-270), 0.0813. Further, the z-score in test [2] was 0.99; in test [3] it was -0.166 (inactive); in test [4], 0.485 (inactive); in test [5], 0.739 (inactive).
Consider `Cc1ccc(S[C@]2(C(=O)NC(C)C)CC(=O)N(Cc3ccccc3Cl)[C@@H]2c2ccc(CO)cc2)cc1`, for which the composite z-score in test [1] is 0.73 (inactive); in the test with XIP peptide (Xip251-270), -0.11. The z-score is -1.49 in test [2], -3.73 (inactive) in test [3], -0.0383 (inactive) in test [4] and -0.0912 (inactive) in test [5].
Consider `COCC1=C2[C@@H](CCc3ccccc3)OB(O)C[C@@H]2[C@@H]2C(=O)N(C)C(=O)[C@@H]2C1`, for which the figures for the composite z-score (in test [1]; in the test on XIP peptide (Xip251-270)) were 0.0872 (inactive) and 0.763, respectively. For the same compound, the z-score in test [2] is 1.22; in test [3], -7.72 (inactive); in test [4] it was 0.684 (inactive); in test [5], 1.24 (inactive).
Turning to `COc1ccc(C(O)C2C=CC3C(=O)N(c4ccccc4)C(=O)C3N2Nc2ccc(C(C)C)cc2)c2ccccc12` (configuration not stated), the composite z-score in test [1] was 0.886 (inactive); in the test on XIP peptide (Xip251-270) it was 0.802. Besides, the z-score was -0.247 in test [2], -0.93 (inactive) in test [3], 0.417 (inactive) in test [4] and 0.0807 (inactive) in test [5].
In the case of `COc1ccc(C(O)C2C=CC3C(=O)N(c4ccccc4)C(=O)C3N2Nc2ccccc2F)cc1` (configuration not stated), the composite z-score in test [1] was 1.11 (inactive); in the test on XIP peptide (Xip251-270), 0.857. The z-score was 0.571 in test [2], -3.05 (inactive) in test [3], -0.296 (inactive) in test [4] and -0.741 (inactive) in test [5].
Consider `COc1ccc(C#Cc2ccc3c(c2)[C@]2(C(=O)N3)[C@H](C(=O)N3CCCCCCC3)[C@H]3C(=O)O[C@H](c4ccccc4)[C@H](c4ccccc4)N3[C@@H]2c2ccc(O)cc2)cc1`, for which the composite z-score in test [1] is 2.34 (inactive); with XIP peptide (Xip251-270) it was 0.755. Also, the z-score in test [2] is -1.56; in test [3], 0.625 (inactive); in test [4], -0.25 (inactive); in test [5], -0.372 (inactive).
For `COc1ccc([Si](C)(C)[C@H]2[C@H](CC(=O)N3Cc4ccccc4C[C@H]3CO)O[C@@]3(C(=O)N(Cc4ccc(N5C(=O)c6cccc7cccc5c67)cc4)c4ccccc43)[C@@H]2C)cc1`, the composite z-score in test [1] is 1.23 (inactive); in the test on XIP peptide (Xip251-270) it was 0.738. Besides, the z-score in test [2] was -1.79; in test [3], -2.7 (inactive); in test [4], -1.02 (inactive); in test [5], -0.113 (inactive).
`[N-]=[N+]=NC[C@H](Cc1ccccc1)NC(=O)c1ccccc1`: the composite z-score in test [1] is -0.359 (inactive); with XIP peptide (Xip251-270), 0.108. For the same compound, the z-score in test [2] was -0.855; in test [3], -0.271 (inactive); in test [4], 0.0506 (inactive); in test [5], 0.216 (inactive).
For the compound `O=C1[C@@H]2[C@@H](CC(COc3ccccc3)=C3[C@@H](CCc4ccccc4)OB(O)C[C@@H]32)C(=O)N1Cc1ccccc1`, the composite z-score in test [1] is 0.318 (inactive); in the test with XIP peptide (Xip251-270), 0.387. The z-score was 1.31 in test [2], -5.54 (inactive) in test [3], -0.242 (inactive) in test [4] and -0.22 (inactive) in test [5].
As to `CCCCCN1CC=CC23O[C@@H]4/C=C\CCC(C)OC(=O)C4[C@H]2C(=O)N(CCCCCCO)[C@@H]3C1=O` (some centres not stated), the figures for the composite z-score (in test [1]; in the test on XIP peptide (Xip251-270)) were 0.185 (inactive) and 0.459, respectively. The z-score was 0.162 in test [2], -4.71 (inactive) in test [3], -0.0032 (inactive) in test [4] and 0.453 (inactive) in test [5].
Consider `CCOC(=O)C[C@H]1[C@H](OC(=O)c2ccc(-c3ccccc3)cc2)[C@@H](NC(=O)Cc2ccc(OC)cc2)c2cc(OCCCO)ccc2N1C(=O)Cc1ccc(OC)cc1`, for which the composite z-score in test [1] is 0.0878 (inactive); in the test on XIP peptide (Xip251-270), -0.015. For the same compound, the z-score in test [2] was -1.18; in test [3] it was -1.32 (inactive); in test [4], -0.366 (inactive); in test [5], 0.0566 (inactive).
As for `COC(=O)[C@@]1(Cc2ccccc2CN=[N+]=[N-])N=C(c2ccc(OCCCO)cc2)O[C@H]1c1ccccc1`, the composite z-score in test [1] was 2.54 (inactive); in the test on XIP peptide (Xip251-270), 0.766. Further, the z-score in test [2] is -2.34; in test [3] it was -4.51 (inactive); in test [4] it was 0.022 (inactive); in test [5], 0.55 (inactive).

(Values after PubChem BioAssay.)
